Data as given in PubChem BioAssay (NCI).
The panel holds about 83,000 compounds, 20% with a hit somewhere; the sample as a whole holds those more often.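 Cells were grown in 96-well plates and exposed to the test compound at a single concentration for 48 hours; results are reported as percent growth, with values below 10 considered active.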 Values without a mark were called inactive. Active and inactive are the calls of the source.

Tests used:
Assay in all cases: NCI-60 one-dose screen, 48 h (100 = growth as untreated, 0 = no growth, -100 = all killed)
Details in all cases: 10 µM unless noted
[1] = system: DU-145 prostate
[2] = system: K-562 leukemia
[3] = system: MALME-3M melanoma
[4] = system: MDA-MB-231 breast
[5] = system: RXF 393 renal
[6] = system: SF-268 CNS
[7] = system: SF-295 CNS
[8] = system: SF-539 CNS
[9] = system: UACC-257 melanoma
[10] = system: M14 melanoma

SMILES	growth [1]	growth [2]	growth [3]	growth [4]	growth [5]	growth [6]	growth [7]	growth [8]	growth [9]	growth [10]
COc1cc2c(cc1OC)C(Cc1cc(OC)c(OC)cc1[N+](=O)[O-])=NCC2	101%	69%	101%	82.6%	90.8%	90%	42.9%	80.6%	102%	60.1%
Oc1ccccc1/C=N/N=C\c1ccccc1Cl	99.5%	77.1%	103%	72.6%	97.3%	91.9%	98.7%	105%	104%	91%
CCCCCCCCCCCCCCCCNC(=S)N/N=C/c1ccc(OC)cc1	104%	105%	103%	95.1%	92%	107%	84.9%	91.7%	99.3%	96.1%
N=C(N)c1ccc(-c2ccc(-c3ccc(F)cc3)s2)cc1	-92.9% (active)	-62.9% (active)	-75.6% (active)	-86.8% (active)	-98.4% (active)	-79.9% (active)	-94.1% (active)	-95.4% (active)	-79.5% (active)	-83.1% (active)
CC(=O)Nc1nc(C)c(C(=O)NNC(=O)Nc2ccccc2)s1	101%	114%	126%	89.6%	121%	99.8%	116%	99.4%	116%	107%
c1ccc(Nc2ccccn2)cc1	111%	89.5%	103%	96.6%	113%	115%	102%	99.5%	104%	107%
C/C=C/C/C=C/[C@H](C)C[C@H](O)[C@@H]1C[C@@H]2O[C@H]2/C=C/[C@@H]2OC(C)(C)O[C@H]2/C=C/C[C@H](C)CC(=O)O1	36.1%	30.1%	87.6%	61.6%	81.1%	46.9%	28.8%	71%	69.9%	36.8%
C/C=C(/C)C(=O)OC1C=C(CO)C(=O)C(OC(=O)/C(C)=C\C)C1C(C)C (stereo not given)	-90.9% (active)	-18.3% (active)	-91.2% (active)	-61.2% (active)	-79.2% (active)	-57.3% (active)	-54.3% (active)	-92.1% (active)	-48.8% (active)	-84.7% (active)
CC(=O)N1CCN(CCNC(=O)n2cc(-c3ccncc3)c(-c3cc(O)cc(Cl)c3)n2)CC1	89.5%	53.5%	31.9%	82.5%	65.2%	96%	80.5%	71.6%	-34% (active)	5.16% (active)
N#Cc1ccc(OCc2nc(N)nc(N)c2-c2ccc(Cl)c(Cl)c2)cc1	34.3%	12.6%	49.5%	50.7%	46%	33.6%	3.74% (active)	22.7%	22.8%	27.6%
O=C1/C(=N\c2cc(=O)[nH]n2S(=O)(=O)c2ccccc2)Nc2ccccc21	108%	98.7%	95.1%	96.5%	101%	97.6%	101%	94.8%	123%	91.1%
COC(=O)/C=C1/CCCCC1(C)C(=O)OC (stereo not given)	112%	103%	109%	110%	106%	110%	120%	119%	98.4%	101%
Cn1c2c(cc(S(=O)(=O)c3ccccc3)c1=O)CCc1c-2cnn1-c1ccc(Cl)cc1	8.78% (active)	39.8%	-70.7% (active)	31.3%	2.65% (active)	32.9%	-4.18% (active)	-19% (active)	11.7%	64%
CCCCCCCCCCCCCCCC[n+]1cccc(C#N)c1	68.2%	6.02% (active)	92%	69.7%	17.4%	53.3%	91.5%	25.5%	103%	62%
CCOC(=O)/C(C#N)=C(/CC)OCC	106%	89%	92.6%	107%	114%	93.1%	101%	113%	99.9%	95.5%
COc1ccc2nc3cc(Cl)ccc3c(NCCCNC(C)=O)c2c1	29.4%	23.9%	40%	56.8%	32.9%	43%	45.7%	20.1%	43.1%	44.4%
Cc1nc2c(nnn2-c2ccccc2)c2nc(-c3ccc(Cl)cc3)oc(=O)c12	119%	112%	101%	119%	104%	103%	102%	96.8%	117%	108%
CC(O)CN(CCO)CCN(CCO)CC(C)O (stereo not given)	106%	107%	106%	115%	93%	107%	94.2%	94.8%	108%	106%
CC(C)(CNC1CCCCC1)OC(=O)c1ccccc1	104%	94.1%	99.2%	110%	102%	107%	94.1%	108%	110%	102%
COC(=O)c1ccc2[nH]c(O)c(C(=Nc3ccc(N(C)C(=O)CN4CCN(C)CC4)cc3)c3ccc(OC)cc3)c2c1	21.1%	4.93% (active)	6.81% (active)	23.6%	-24.8% (active)	21.3%	37.6%	-0.308% (active)	48.9%	14.3%
Cc1nc(NC(=O)NC2CCCCC2)sc1C(=O)NN	109%	154%	-7.04% (active)	97.9%	112%	101%	103%	113%	101%	94.9%
C=C(NC(=O)[C@H](C(C)C)N(C)c1cccc2[nH]ccc12)C(=O)OC	100%	89.4%	92.8%	109%	106%	101%	101%	117%	96.9%	94.9%

SMILES	growth [1]	growth [2]	growth [3]	growth [4]	growth [5]	growth [6]	growth [7]	growth [8]	growth [9]	growth [10]
CCC(CCCN1C(=O)c2ccccc2C1=O)Nc1cc(OC)cc2cccnc12 (stereo not given)	102%	77.2%	142%	93.2%	-5.08% (active)	119%	111%	93.4%	100%	-100% (active)
Oc1ccc(Br)cc1/C=N/NC(=S)NC12CC3CC(CC(C3)C1)C2	9.26% (active)	0.99% (active)	17.6%	-4.61% (active)	-15.6% (active)	8.34% (active)	17%	36.7%	26.1%	20.6%
CCOC(=O)C1C(=O)C(=O)N(C(C)C)C1C(=O)OCC (stereo not given)	113%	108%	92.4%	103%	105%	99.3%	98.2%	99.8%	86.7%	111%
N#Cc1c2cccnc2c2nnc3cc(Cl)c(Cl)cc3n12	36.4%	5.64% (active)	25.6%	2.64% (active)	-3.12% (active)	16.8%	80.8%	35.1%	73.1%	78.1%
CCN(CC)CCCNc1c2ccc(Cl)cc2nc2ccc(OC)cc12	5.08% (active)	-21.9% (active)	-59.7% (active)	-39.5% (active)	-57.9% (active)	-10.1% (active)	-21.7% (active)	-65.7% (active)	33.4%	-79% (active)
O=C(Nc1ccc(-n2cc(-c3ccncc3)c(-c3ccc(Cl)c(O)c3)n2)cc1)c1cc(C(F)(F)F)cc(C(F)(F)F)c1	74.2%	29.7%	102%	46.3%	-42.6% (active)	61.8%	25%	50.9%	63.2%	45.1%
CCC(C)(C)c1ccc(OCCCCCCN2CCN(c3ccc(C)c(Cl)c3)CC2)cc1	86%	78.4%	86.7%	115%	95.6%	82.5%	85.7%	98.6%	110%	93.7%
O=C(Nc1ccccc1)Nc1ccc(Nc2ncnc3sc4c(c23)CCCC4)cc1	109%	99.8%	102%	91.7%	102%	100%	102%	104%	93.5%	103%
COC(=O)c1ccc(C(=Nc2ccc(N(C)C(=O)CN3CCN(C)CC3)cc2)c2c(O)[nH]c3ccc(C(=O)OC)cc23)cc1	38.2%	7.19% (active)	-14.7% (active)	49.2%	17.7%	32.8%	44.4%	23.3%	67.7%	28.7%
N/C(=N\O)c1ccncc1	104%	104%	108%	102%	115%	97.9%	94.5%	105%	106%	99.8%
CCCCCCCCCCCC(=O)OC(C)C(=O)Nc1ccccc1 (stereo not given)	106%	97.7%	96.3%	109%	117%	102%	85.7%	98.9%	99.7%	96.9%
CC[C@H](Nc1ncnc2nc[nH]c12)c1nc2cccc(NCc3ccc(C(=O)NO)nc3)c2c(=O)n1-c1ccccc1	67%	10.5%	62.3%	50.6%	27.8%	35.9%	80.9%	10.9%	56.3%	68.5%
C/C(CCC(=O)O)=N/Nc1ccc([N+](=O)[O-])cc1	82.2%	22.3%	111%	51.4%	99.4%	72.3%	2% (active)	12.7%	90.3%	24.3%
CC(C)CSc1nc(-c2ccc(F)cc2)c(C#N)c(N2CCCCC2)n1	94.1%	95.8%	86.1%	101%	87.7%	90.9%	92.6%	103%	100%	89.8%
O=C(OCC1CC2(Cl)C(Cl)=C(Cl)C1(Cl)C2(Cl)Cl)C1C(C(=O)OCC2CC3(Cl)C(Cl)=C(Cl)C2(Cl)C3(Cl)Cl)C2(Cl)C(Cl)=C(Cl)C1(Cl)C2(Cl)Cl (stereo not given)	97.4%	94.7%	98.6%	109%	104%	100%	94.8%	97.9%	113%	98.5%
COc1ccc(/C(=C(\c2ccccc2)[N+](=O)[O-])c2ccc(OCCN3CCCC3)cc2)cc1	89.3%	13.7%	-7.32% (active)	55%	25%	84.4%	31.9%	28.6%	-26.1% (active)	-73.4% (active)
CC(=O)OC1CC2C3CCC4C[C@@H](NC(=O)C=C(C)C)CC[C@]4(C)C3CC[C@]2(C)[C@H]1C(C)N(C)C (stereo not given in full)	31.6%	-37.5% (active)	-54% (active)	-36.1% (active)	-64.6% (active)	-63% (active)	-37.6% (active)	-76.5% (active)	-58.4% (active)	-59.9% (active)
Cc1c(Cc2ccccc2)c(=O)oc2c(C)c(OCc3n[nH]c(=S)o3)ccc12	19.4%	71.6%	48.7%	80.7%	98.8%	75.9%	77%	92.1%	88%	99.3%
CCCCCCC(C)N(CC(C)(C)O)C(=O)c1ccc([N+](=O)[O-])cc1 (stereo not given)	101%	85.1%	95.8%	106%	100%	110%	88.6%	108%	106%	93.4%
CC(=O)Nc1ccc(C(=O)/C=C/c2ccc(N(C)C)cc2)cc1	98.2%	98.2%	88.9%	104%	99.1%	93.7%	99%	106%	95.5%	99.4%
O=C1C(Br)=CC2C1C1C3CCC3C2(Br)C12OCCO2 (stereo not given)	19.7%	15.8%	46%	51.7%	18.4%	25.6%	31.4%	14.5%	54%	44.4%
